High-throughput results: PubChem BioAssay, several laboratories
This is a sample that favours compounds with a hit; in the whole collection about 6.7% have one here.
Mtb FBA inh – inhibits M. tuberculosis FBA enzyme. P9WQA3. purified M. tuberculosis FBA, fluorescence read-out. inhibition, % at 1 µM. hit rate 2.3% among 360,000. AID 588726; in the data active = inhibition above about 27%;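 note: 0% = vehicle and 100% = reference inhibitor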
Target sequence (P9WQA3 whole entry, looked up): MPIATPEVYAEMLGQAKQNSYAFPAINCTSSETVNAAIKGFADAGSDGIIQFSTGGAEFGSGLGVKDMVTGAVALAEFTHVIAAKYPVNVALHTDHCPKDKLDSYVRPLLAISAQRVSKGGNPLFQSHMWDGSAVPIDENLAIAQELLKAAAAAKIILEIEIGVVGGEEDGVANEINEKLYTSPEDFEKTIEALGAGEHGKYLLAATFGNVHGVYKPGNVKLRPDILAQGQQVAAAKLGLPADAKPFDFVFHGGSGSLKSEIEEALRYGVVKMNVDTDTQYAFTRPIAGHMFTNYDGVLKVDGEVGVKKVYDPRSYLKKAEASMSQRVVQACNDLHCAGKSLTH
BoNT A protease – inhibitors of Botulinum neurotoxin A light chain protease. inhibition, % at 10 µM. hit rate 0.17% among 360,000. multiplex microsphere protease substrate cleavage, flow cytometry; note: plate controls were buffer without enzyme for full effect and enzyme alone for no effect
BoNT-F LC inh – inhibitors of Botulinum neurotoxin F light chain protease | Multiplex microsphere protease cleavage assay, flow cytometry | inhibition, % at 10 µM | hit rate 0.22% among 360,000; in the data active = inhibition above about 35%, passing the limit was not always enough; inconclusive = no clear call, values can overlap the other calls; note: plate controls were buffer without enzyme for full effect and enzyme alone for no effect
GDH-TPI counter – GDH-TPI coupled enzyme inhibition counter-screen | GDH-TPI coupled enzyme counterscreen, NADH absorbance | inhibition, % at 4.8 µM | hit rate 1.2% among 360,000; in the data active = inhibition above about 30%;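 note: 0% = DMSO wells and 100% = wells lacking the enzyme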
Anthrax LF inh2 – blocks Bacillus anthracis lethal factor protease | AID 588501 | inhibition, % at 10 µM | multiplex microsphere protease cleavage assay, LF | hit rate 0.12% among 360,000; note: plate controls were buffer without enzyme for full effect and enzyme alone for no effect
Autofluor counter – flagged as autofluorescent in microsphere protease counterscreen; hit rate 3.1% among 360,000; fluorescence intensity (test concentration not listed); compound autofluorescence counterscreen, microsphere flow cytometry; stronger effect = higher value; in the data active = fluorescence intensity above about 16000; inconclusive = no clear call, values can overlap the other calls
* = called active by the depositor; ? = inconclusive; · = not tested or not shown; ! = not confirmed by another sample. Cut-off read from the data, not from the text of the source, unless noted: active = inhibition above about 30%; inconclusive = no clear call, values can overlap the other calls; inactive = below that.

SMILES	Mtb FBA inh	BoNT A protease	BoNT-F LC inh	GDH-TPI counter	Anthrax LF inh2	Autofluor counter
COc1cccc(NC(C)C(=O)N2CC(C)OC(C)C2)c1 (stereo not drawn)	-0.7	?	3.3	-1.2	-2.3	23137*
CC(C)NC(=O)CN1CCN(C(=O)CCl)CC1	-1.3	-0.9	5.6	2.8	-7.8	4672
COc1ccc(-n2c(SCC(N)=O)nc3sc4c(c3c2=O)CCN(C)C4)cc1	35.5*	·	·	34.6*	·	·
Cc1ccc(C)c(CSc2nnc([C@@H](N)C(C)C)o2)c1	-0.9	-0.2	-3.9	13.6	1.8	16262*
O=C(NCc1ccccc1)c1cc(-c2ccco2)on1	2.3	0.3	-3.8	12.1	-4.2	12011
Cc1cc(C)c(S(=O)(=O)N2C[C@H]3CON(C)[C@H]3C[C@H]2c2ccc(N3CCCCC3)cc2)c(C)c1	-0.7	-11.4	13.2	·	-20.9	34680*
COc1ccc(C)c2sc(N(CCN(C)C)C(=O)/C=C/c3cccs3)nc12	-0.2	-0.8	-2.7	30.8*	-5.2	4700
Cc1cc(NC(=O)c2sc(Nc3ccc(F)c(Cl)c3)nc2N)no1	-5.8	-1.5	1.8	13.4	-1.7	4834
COc1cc(/C=N/Nc2ccc(C(=O)O)cc2)cc(OC)c1OC	-1.2	1.5	6.7	41.2*	3.2	4353
Cn1cc(/C=C(\NC(=O)c2ccccc2)C(=O)NCCCN2CCOCC2)c2ccccc21	1.6	2.1	8.4	32.8*	1.3	5376
COc1ccc(C2(c3ccc(OC)cc3)NC(=O)N(CC(=O)Nc3ccc(OC(F)F)cc3)C2=O)cc1	-0.1	0.2	-4.3	-4.6	-0.9	4356
Cc1ccccc1NC(=O)c1csc2c1CCCC2	0.8	-3.1	-3.9	-8.1	-4.1	20804*
O=C(O)c1cccc(S(=O)(=O)Nc2ccc3c(c2)OCO3)c1	-0.2	?	2.5	10.1	0.2	21051*
CCC(CC)NC(=O)COC(=O)c1ccc(NS(=O)(=O)c2ccc3c(c2)OCCO3)cc1	1.3	?	-5.9	27.8	-5.3	23057*
CCOc1ccc(-c2nnc(SCc3nc4ccccc4[nH]3)n2N)cc1	0.4	-2.1	-5.3	2.4	-0.3	22829*
COCCNC(=O)C(=O)Nc1cccc(Br)c1	2.3	-1.0	-5.3	-4.1	-3.1	8166
CCOC(=O)c1cc2c(=O)n3ccccc3nc2n(CC2CCCO2)c1=NC(C)=O (stereo not drawn)	·	0.1	-2.1	17.6	3.5	3221
CCOC(=O)c1cccc(NC(=O)COC)c1	-3.3	0.1	0.3	-6.8	2.4	2344
CCn1cc(C(=O)c2ccccc2)c2ccccc21	-3.3	?	4.2	13.4	-4.1	22254*
O=C(O)c1ccccc1C(=O)NCc1ccc(F)cc1	0.9	3.7	6.4	3.7	-0.5	15310
O=C(Nc1ccc(F)cc1)Nc1nnc(-c2ccncc2)s1	1.3	0.4	-4.0	35.0*	-1.2	13034
COc1ccc(CCNC(=O)c2cc3c(=O)n4cccc(C)c4nc3n(CC3CCCO3)c2=N)cc1 (stereo not drawn)	20.1	5.1	5.0	5.0	4.8	5595
C=CCn1c(Sc2nc(C)cs2)nc2c1c(=O)[nH]c(=O)n2C	2.2	-2.0	-1.5	3.1	-1.5	23702*
Cc1ccc(OC(C)C(=O)N2CCCc3ccccc32)cc1 (stereo not drawn)	-0.4	?	-7.8	9.3	-7.1	17127*
Cc1ccc(CSc2nnc(-c3ccccc3N)c(=O)[nH]2)cc1	-0.7	0.9	-15.7	8.8	-3.5	11779
SMILES	Mtb FBA inh	BoNT A protease	BoNT-F LC inh	GDH-TPI counter	Anthrax LF inh2	Autofluor counter
COc1cccc(NC(=O)c2oc3ccccc3c2NC(=O)C2CC2)c1	-2.3	?	-5.3	6.3	-1.8	24287*
C(=N\NC1=NCCCCC1)/c1c[nH]c2ccccc12	-3.9	·	·	38.7*	·	·
Clc1ccc(-n2c(SCc3nc4ccccc4[nH]3)nnc2-c2ccncc2)cc1	1.1	3.8	3.5	7.6	1.2	21021*
CCC(NC(=O)CCc1nnc(-c2cc(C)on2)o1)C12CC3CC(CC(C3)C1)C2 (stereo not drawn)	-2.1	1.1	7.3	-1.0	-0.8	6739
CC(=O)Cc1nsc(NC(=O)c2ccc(Br)o2)n1	-3.3	0.9	-1.0	18.3	5.3	9916
O=C(c1ccco1)N1CCN(C(=O)c2cc(-c3ccccc3)nc3ccccc23)CC1	-0.7	2.7	3.5	4.9	-9.9	8830
CCOc1cc2c(cc1OCC)C(c1ccc(OC)cc1)N(c1ccccc1)C(=O)C2 (stereo not drawn)	1.0	0.9	7.9	8.6	-0.1	7148
CSCC[C@H](NC(=O)OC(C)(C)C)C(=O)N1CCC(C(=O)N[C@@H](C)C(=O)O)CC1	0.4	?	0.3	-2.1	0.4	20586*
O=C(Nc1nc(-c2ccc(Cl)cc2)cs1)C1CCCO1 (stereo not drawn)	5.0	0.7	-2.2	3.8	-1.9	2343
Cc1ccc(CNC(=O)CCNS(=O)(=O)c2ccc(C)cc2)cc1	1.9	0.1	?	1.9	-3.2	4205
Cc1ccccc1OCCSc1nc2ccccc2n1CCC(=O)O	1.7	0.9	?	3.0	-3.3	3064
O=C(CSc1nnc(-c2ccco2)n1CC1CCCO1)N1CCCCC1 (stereo not drawn)	-1.7	1.8	2.2	0.0	1.4	21580*
COc1cc(C(=O)Nc2ccc(S(=O)(=O)N3CCc4ccccc43)cc2)cc(OC)c1OC	-2.1	-2.0	-2.6	-7.0	0.5	18077*
O=C(NC1CC2CCCC(C1)N2CC(=O)N1CCCc2ccccc21)C1CCCCC1 (stereo not drawn)	190.6*	-0.2	8.1	9.9	-0.2	4572
COc1ccc(C(=O)Nn2c(SCC(=O)NCc3ccccc3)nc3ccccc3c2=O)cc1	-0.7	0.6	-2.3	-2.9	-11.1	8897
COCCn1c(=NC(=O)CSCC(=O)N2CCOCC2)sc2ccccc21	0.6	2.1	5.0	8.2	0.0	5382
N#Cc1c(N)nc2c(c1-c1cccnc1)CCCCC2	1.7	?	-0.7	13.6	-6.4	21866*
COc1ccc(/C=N/Nc2ccccn2)cc1OC	0.3	·	·	33.0*	·	·
CC(C)(C)c1ccccc1NC(=S)NCc1ccccc1	-8.1	0.0	-10.0	-11.3	-0.4	2441
COc1ccc(/C=N/NC(=O)CSCc2ccc([N+](=O)[O-])cc2)cc1OC	-0.1	1.1	-0.6	40.7*	-0.5	10555
CCOc1ccc(C2NC(=O)NC(c3ccccc3)=C2C(C)=O)cc1OC (stereo not drawn)	0.8	-1.3	?	2.3	2.6	3818
CCN1C(=O)CSc2ccc(C(=O)NCc3ccccc3OC)cc21	2.2	-0.5	-8.3	9.6	-2.7	11492
CCOc1ccccc1N1C(=O)CC(=O)NC1=O	-1.6	-1.2	-1.6	6.8	-0.4	4337
O=C1CCCC/C1=C/Nc1ccc(C(=O)O)cc1	1.2	-0.7	-5.2	18.8	3.7	8291
CCNC(=S)N/N=C(\C)c1cc2ccccc2o1	-3.6	-1.3	-3.5	47.3*	-1.2	2026
